# SARS PLpro yeast – inhibitors of SARS-CoV papain-like protease in yeast; Potency, µM (highest dose often 32.9 µM), inactives show at the top dose activity, positive = growth rescue, hits mostly activators; S. cerevisiae expressing SARS-CoV PLpro, growth rescue; hit rate 0.19% among 330,000; further: potency means the concentration at half of the fitted maximal effect; 0% is about no effect; nearly all actives have a fitted effect of over 55% in size
# CHX counter – counter-screen hit for Shiga toxin inhibitors, cycloheximide; cell reporter, cycloheximide protein synthesis inhibition counterscreen; max response, %; hit rate 12% among 300,000; AID 2314; in the data active means max response mostly above about 13%, no sharp cut-off; inactive means mostly below about 14%; further: read at 38.3 µM for the half of the compounds with a filed dose; 0% is about no effect
# Shiga inhibitor – inhibitors of Shiga toxin in Vero cells; hit rate 9.2% among 290,000; Vero cells, Shiga toxin protein synthesis inhibition reporter; inhibition, % at 38.7 µM; AID 2315; in the data active means inhibition mostly above about 28%, no sharp cut-off; inactive means mostly below about 43%; further: 0% is about no effect
# NS1 inh – influenza NS1 inhibition | Potency, µM (titrated, usually from 46.1 µM), for inactives: at the highest dose activity, positive = more growth | hit rate 0.4% among 270,000 | AID 2326; further: potency means the concentration at half of the fitted maximal effect; actives are rising curves; nearly all actives have a fitted effect of over 50% in size
#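 S. cerevisiae expressing influenza A NS1, grown in glucose, washed, then diluted 1:100 into pH 6.0 -URA galactose medium with 23 nl compound. Growth recovery read as OD600; NS1-free strain serves as control.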
# * marks the source's active call; other numbers are inactive results; ? = inconclusive; · = not tested or not shown; + = active, no number. Hits are enriched below; roughly 12% of the tested compounds scored in any of these assays. Unless noted, the call rests on the fitted dose curve.
SMILES,SARS PLpro yeast,CHX counter,Shiga inhibitor,NS1 inh
Cc1cc(Br)ccc1NC(=O)c1ccc(-n2cncn2)c([N+](=O)[O-])c1,-1%,·,·,·
CN1c2ccccc2Oc2nnc(N3CCN(Cc4ccccc4)CC3)cc21,0%,30*,54*,-2%
CNC(=O)CC1C(=O)N(C)C(=S)N1NC(=O)c1ccccc1 (stereo not drawn),2%,-2,-5,5%
O=C(OCc1cc([N+](=O)[O-])cc2c1OCOC2)c1ccccn1,0%,33*,35,-1%
O=C(CSc1nnnn1-c1ccc2c(c1)OCCO2)Nc1nc2c(s1)CCCC2,-2%,1,20,-10%
Cc1cccc(NC(=O)N2CCN(Cc3ccccc3)CC2)c1,7%,21*,+,-6%
Fc1ccc(CO/N=C/C2=C(Cl)c3ccccc3CC2)cc1,-3%,12*,80*,4%
COc1cc(/C=N/Nc2ccccc2[N+](=O)[O-])cc(OC)c1O,-1%,26*,88*,·
O=C(CN1CCCCC1)N/N=C/c1ccc(Cl)cc1,4%,14*,45*,-3%
CCO/C(C)=C1/SC(=S)NC1=O,1%,1,-13,6%
COc1ccc(/C=N\Nc2ccccc2[N+](=O)[O-])c(C(=O)O)c1OC,0%,50*,88*,4%
COc1ccc(C(=O)NCCCn2cccn2)cc1OC1CCN(C(C)=O)CC1,-3%,8,-3,-3%
C/C(=N\Nc1cc(Cl)nc(C)n1)c1ccccc1,-3%,28*,46*,-1%
Cc1snc(SCC(=O)c2ccc(Cl)cc2)c1C#N,-1%,35*,58*,11%
O=C(CN1C(=O)S/C(=C\C=C\c2ccccc2)C1=O)Nc1ccc(O)cc1,-9%,72*,65*,8%
O=C1CC[C@H](N2C(=O)c3ccccc3C2=O)C(=O)N1,-4%,·,·,·
COc1cc(SC)ccc1C(=O)Nc1cccc(C)n1,14%,33*,84*,-12%
CCC(=O)N1c2ccccc2-c2nnc(SC)nc2OC1c1ccc(N(C)C)cc1 (stereo not drawn),14%,-3,-10,-55%
CCOc1ccc(NC(=O)CCN2C(=O)c3cccc([N+](=O)[O-])c3C2=O)cc1,1%,-2,-7,-1%
Cc1cc(C)c(C(=O)NCCCN2CCOCC2)c(C)c1,0%,-4,-3,9%
CCOC(=O)C1(Cc2cccc(F)c2)CCN(Cc2ccc(COC)o2)CC1,0%,-2,-17,3%
O=C(COC(=O)C1CC1)c1c[nH]c2ccccc12,-5%,57*,76*,-11%
O=C(NNC(=S)NCc1ccco1)c1cccs1,-20%,0,-6,5%
COc1ccc(-c2nnc(SCC(=O)N3CCOCC3)o2)cc1,8%,17,122*,-5%
Cc1ccccc1NC(=O)C1C2/C=C\CCCCC21 (stereo not drawn),-5%,-1,11,-2%
SMILES,SARS PLpro yeast,CHX counter,Shiga inhibitor,NS1 inh
CC(=O)N1CCc2cc(S(=O)(=O)NCCC(=O)Nc3ccc4c(c3)OCCO4)ccc21,-1%,30*,66,5%
COc1ccc(-c2cc(C(=O)NC3CCCC3)no2)cc1,0%,18*,93*,-8%
COc1ccc(/C=C/C(=O)Oc2cc(O)cc(O)c2)cc1,-2%,21*,35*,5%
CCN(c1ccccc1)S(=O)(=O)c1ccc(NC(=O)c2nc(S(C)(=O)=O)ncc2Cl)cc1,10%,-17,-12,-10%
COc1ccc(C/C(N)=N/OC(=O)c2ccc(Cl)cc2)cc1,-4%,21*,55*,·
Cc1ccc2c(C)c(C(=O)N3CCN(c4cnccn4)CC3)oc2c1C,-10%,10,66,-73%
COc1ccc(N(CC(=O)NC(C)(C)C)C(=O)CCC(=O)Nc2nccs2)cc1,-7%,-1,-5,-44%
CN(c1cc(=O)n2ccccc2n1)C1CCCCC1,9%,24*,24,-60%
O=C(Nc1nc2ccccc2[nH]1)c1ccccc1,-16%,17*,37,-55%
COc1ccc(C(=O)NNC(=O)CCCCC(=O)NNC(=O)c2ccc(OC)cc2)cc1,4%,1,2,·
CC1=CN2C(=N)/C(=C/c3ccc(Sc4ccc(Cl)cc4)o3)C(=O)N=C2S1,1%,4,-3,0%
CC(=O)c1ccc(OCCCC(=O)Nc2ccc(S(=O)(=O)N3CCOCC3)cc2)cc1,11µM*,·,·,·
Cc1nc(Nc2ccc3c(c2)OCO3)c2oc3ccccc3c2n1,-2%,39*,46*,9%
CC(=O)c1cccc(NC(=O)/C=C/c2ccc([N+](=O)[O-])s2)c1,0%,33*,96*,·
CC(C)NC(=O)[C@H]1N2C(=O)c3ccccc3C2SC1(C)C (stereo partly drawn),1%,1,3,1%
Cc1ccc(C2=N/C(=C\N3CCCCC3)C(=O)O2)cc1,-12%,73*,143*,-11%
O=C(CC(=O)c1ccccc1)Nc1cc(C(F)(F)F)ccc1Cl,21%,16*,25,4%
Cc1ccc(C(=O)NC2CCN(S(=O)(=O)c3ccccc3F)CC2)cc1,-4%,-4,·,10%
O=C(Nc1nnc(-c2ccccc2F)s1)Nc1ccccc1F,-1%,12,20,2%
COc1ccc2[nH]c3c(=O)n(N)c(C)nc3c2c1,-5%,9,14,10%
O=C(CSc1n[nH]c(-c2cccs2)n1)N1CCCc2ccccc21,6%,-3,-15,-23%
Cc1cccc(N=Nc2ccc(N(C)C)cc2)c1,0%,43*,126*,-8%
O=C(Cn1ncc2c1-c1ccccc1OC2)N(Cc1ccco1)C1CCCCC1,2%,-3,-9,-48%
CN(C)S(=O)(=O)c1ccc(-c2csc(N/N=C/c3ccco3)n2)cc1,-3%,19,29,7%
CCn1c(CCc2ccccc2)nc2ccccc21,-1%,32*,27,-29%
SMILES,SARS PLpro yeast,CHX counter,Shiga inhibitor,NS1 inh
O=C(NCc1ccncc1)C1CCCN1S(=O)(=O)c1ccc(Cl)cc1 (stereo not drawn),0%,-1,-7,1%
COc1ccc(S(=O)(=O)NCc2cc(=O)n(C)c(=O)n2C)cc1F,0%,-7,0,-3%
Cc1cc(NCc2ccccc2)nc2ccccc12,-14%,15,19,-1%
CS(=O)(=O)c1ccc(C(=O)Nc2ccc(N3CCCC3)cc2)c(Cl)c1,2%,-1,15,·
O=C(c1cc(-c2ccncc2)nc2ccccc12)N1CCN(c2ccccc2O)CC1,-1%,-1,-7,-4%
C/C=C(\C)c1nnc(NC(=O)C(C)C)s1,8%,19*,13,?
O=C(Nc1nnc(SCC(=O)N2CCCc3ccccc32)s1)c1ccccc1,-6%,34*,41*,3%
O=C(Nc1ccc(F)c(Cl)c1)N1CCCCCC1,1%,26*,52*,-25%
O=[N+]([O-])c1ccc(F)cc1OCc1nc(-c2cccs2)no1,-4%,41*,95*,·
COc1cccc(-c2cc(C(=O)Nc3nc4ccccc4s3)c3ccccc3n2)c1,-1%,24,42,26%
CCOC(=O)COc1ccc2c(C)c(CCN(CC)CC)c(=O)oc2c1Cl,·,-3,-12,·
CC(C)(C)OC(=O)C[C@@H]1C/C=C\C[C@@H](CC(=O)NCCO)C(=O)NCCOC1=O,-1%,·,·,·

# Screens from PubChem BioAssay.
